The text below walks through data of PubChem BioAssay AID1851 (National Center for Advancing Translational Sciences (NCATS), 2009).

Usually AC50 stands for the midpoint of the concentration-response curve, whichever way the signal moves.

The structures appear in SMILES notation. The whole screen tested about 16,000 compounds, of which about 5,800 (36%) were called active. About 23% were inconclusive and are not listed. This is one part of the list. A number with no mark means an inactive call. Calls follow the shape of the dose curve; as a rule, active = well fitted curve in the direction sought with a large enough effect; inconclusive = small, poorly fitted or top-dose-only effect, or effect the other way; inactive = no such curve, though single readings can be large or run the other way.
% is scaled to controls: 0 for no effect and ±100 for the full control effect.

Cytochrome P450 2C19 (Homo sapiens), sequence (P33261 whole entry, looked up): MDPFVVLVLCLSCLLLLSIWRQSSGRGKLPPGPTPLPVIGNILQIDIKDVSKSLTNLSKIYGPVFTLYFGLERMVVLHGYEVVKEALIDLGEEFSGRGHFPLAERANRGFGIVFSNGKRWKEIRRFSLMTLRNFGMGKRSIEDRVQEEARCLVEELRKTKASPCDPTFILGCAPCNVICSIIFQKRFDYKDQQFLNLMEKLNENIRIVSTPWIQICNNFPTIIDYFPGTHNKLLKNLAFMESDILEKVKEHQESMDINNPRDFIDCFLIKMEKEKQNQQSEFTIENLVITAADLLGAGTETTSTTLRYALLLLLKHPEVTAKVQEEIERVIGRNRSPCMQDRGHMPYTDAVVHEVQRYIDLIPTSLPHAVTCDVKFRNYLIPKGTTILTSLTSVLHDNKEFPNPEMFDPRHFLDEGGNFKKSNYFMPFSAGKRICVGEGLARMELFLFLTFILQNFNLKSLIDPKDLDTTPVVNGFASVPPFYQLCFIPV

The assay concerns the target Cytochrome P450 2C19 (Homo sapiens) (UniProt P33261). Briefly: Cytochrome panel assay with activity outcomes. To be noted: recombinant CYP, pro-luciferin dealkylation, luminescence, p450-cyp2c19; series mostly up to 57.1 µM; activity, negative = inhibition: at the top concentration.
Turning to `Cn1c(=S)c2[nH]c(SCc3cccnc3)nc2n(C)c1=O`, the activity, negative = inhibition is 23.1% [at 11.4 µM]. Take `CCN(CC)CCOc1ccc(Cc2ccccc2)cc1`: the AC50 is 15.8 µM (active).

Take `CCS(=O)(=O)N1CCC(C(=O)NCCCOC)CC1`: the “activity, negative = inhibition” value was -13.8%. Turning to `C=CCOc1cccc(CNn2cn[nH]c2=S)c1`, the AC50 was 7.94 µM (active). Still for that read-out and setting: the same measure for `COc1ccccc1CNc1ncnc2ccc(-c3ccccc3C#N)cc12`: 7.94 µM (active). For the compound `Cc1ccc2nc(SCC(=O)c3ccc4c(c3)OCO4)[nH]c2c1`, the AC50 is 2.82 µM (active). Turning to `CN1CCC2(CC1)CCN(S(=O)(=O)c1ccccc1)CC2`, the “activity, negative = inhibition” value is 2.37%.

`COc1ccc(CCn2c3c(c(=O)[nH]c2=O)C(NC(=O)c2cccs2)(C(F)(F)F)C(=O)N3)cc1OC` (centres undefined): the “activity, negative = inhibition” value was -27.7%. Consider `CO[C@@H]1COC(=O)[C@H](CCSC)NC(=O)C/C=C\[C@@H](C)COC(=O)[C@@H]2CCCN2C(=O)C/C=C\[C@H]1C`, for which the “activity, negative = inhibition” value was 43.9% [at 11.4 µM]. `COc1ncc2nc(-c3ccc(F)cc3)c(=O)n(C)c2n1`: the “activity, negative = inhibition” value was -5.58%.

Consider `O=C(CCNS(=O)(=O)c1cccs1)N1CCc2ccccc2C1`, for which the AC50 was 2.24 µM (active). On to `c1ccc2sc(NC3=NCN(C4CCCCCC4)CN3)nc2c1`, for which the AC50 is 1.12 µM (active). For the compound `COC(=O)[C@H](C)NC(=O)C/C=C\[C@@H](C)[C@H]1C=C[C@H](O)[C@@H](CO)O1`, the “activity, negative = inhibition” value was -2.78% [at 11.4 µM]. For `CC(C)c1ccc(N2C(=O)CC(Sc3nc4ccccc4o3)C2=O)cc1` (centres undefined), the concentration at half-maximal activity (AC50) is 1.78 µM (active). As for `CS(=O)(=O)Nc1cccc(-c2nc(Nc3ccccc3)c3ccccc3n2)c1`, the AC50 was 10 µM (active). Same read-out and setting: the value for `COc1cccc(-c2cc(=O)c3ccccc3o2)c1N` was 6.31 µM (active); that for `Cc1c(C(=O)Nc2cccc(C(F)(F)F)c2)oc2ccc(S(=O)(=O)N3CCOCC3)cc12` was 7.94 µM (active). As to `Cc1ccc([N+](=O)[O-])cc1NC(=S)NC(=O)CC(C)(C)C`, the AC50 was 4.47 µM (active). For `COc1ccc(CNc2cc(-c3ccccc3OC)ncn2)c(OC)c1`, the AC50 is 2 µM (active).

Take `O=C(c1cccc(F)c1)N1CCC2(CCCN(Cc3nccs3)C2)CC1`: the “activity, negative = inhibition” value is 1.9%.

`CCOc1ccc(OCc2ccc(C(=O)NCc3cccnc3)o2)cc1`: the AC50 was 22.4 µM (active). On to `CCOC(=O)COc1c(OC)cc(Cl)cc1C1Nc2ccccc2C(=O)N1c1cccc(C)c1` (centres undefined), for which the AC50 was 1.41 µM (active). With `N#CCCn1c(=O)c(-c2cccc(C#N)c2)nc2cnc(Oc3cccc(Cl)c3)nc21`, the “activity, negative = inhibition” value was -21.1%. The same measure, in the same setting: the same measure for `Cc1ccc(S(=O)(=O)NC(=O)Nc2ncn[nH]2)cc1`: 37.1% [at 11.4 µM]; for `COC(=O)N1CCC2(CC1)CN(c1ccccn1)C2`: -43.9%. On to `Cc1ccc(N2C(=O)c3n[nH]c(C)c3C2c2ccccn2)cc1` (centres undefined), for which the “activity, negative = inhibition” value is -25.1%. Turning to `CO[C@H]1COC(=O)[C@@H](CCSC)NC(=O)C/C=C\[C@@H](C)[C@H](OC)COC(=O)[C@@H](OCc2ccccc2)/C=C\[C@@H]1C`, the activity, negative = inhibition is -26% [at 11.4 µM]. For the compound `CNc1ncnc2c1ncn2[C@@H]1O[C@@H](CO)[C@H](O)[C@@H]1O`, the “activity, negative = inhibition” value was 1.57%. Regarding `COc1ccc([C@@H](Nc2ncccn2)c2cc3c(cc2O)OCO3)cc1`, the AC50 is 0.316 µM (active). On to `CN(C)C=Nc1ccc2nn(-c3ccccc3)nc2c1`, for which the AC50 is 17.8 µM (active).

For `O=C(CNc1cccc(Cl)c1)c1ccc(Cl)cc1`, the AC50 was 2 µM (active). With `Cc1nc2ccccn2c1C(=O)CSc1ccccc1Cl`, the AC50 is 2.82 µM (active). Take `O=C(O)c1cc(=O)cc(C(=O)O)[nH]1`: the “activity, negative = inhibition” value is 14.5%. For the compound `COc1cccc(Cn2c(=O)c(-c3cc(F)cc(F)c3)nc3cnc(N(C)C)nc32)c1`, the “activity, negative = inhibition” value was 2.39%.

On to `O=C1C=C(c2cccs2)CC(c2cccs2)C1n1cnc([N+](=O)[O-])c1` (centres undefined), for which the AC50 was 10 µM (active). On to `O=C(NC1CCCC1)C1CC(c2ccc(F)cc2)=NO1` (centres undefined), for which the AC50 was 10 µM (active).

For `CCNc1ncc2nc(-c3ccc(F)cc3)c(=O)n(-c3ccccc3)c2n1`, the “activity, negative = inhibition” value was 14.6%.

For the compound `CNc1oc(-c2cccs2)nc1C#N`, the “activity, negative = inhibition” value is -24%. For `c1ccc2cc(NCNc3ccc4ccccc4c3)ccc2c1`, the AC50 is 2.51 µM (active). In the case of `CCCCN(C(=O)Nc1ccc(OCC)cc1)C1CCN(C(C)=O)CC1`, the “activity, negative = inhibition” value is -14.8%.

Turning to `O=C(NC(=S)Nc1ccc(C(=O)N2CCOCC2)cc1)c1ccc([N+](=O)[O-])cc1`, the “activity, negative = inhibition” value is 3.86%.

As to `Cc1noc(C)c1C(=O)N1CCC[C@@]2(CCN(C(=O)Nc3cccc(F)c3)C2)C1`, the “activity, negative = inhibition” value is 5.9%. Same read-out and setting: the value for `COc1cc2c(cc1OC)C(C(=O)Nc1ccccn1)C(c1cccnc1)N(C)C2=O` (centres undefined) was -28.9%; that for `COc1cccc(Cn2c(=O)cnc3cnc(N4CCN(C)CC4)nc32)c1` was -43.5%; that for `O=C(Nc1cnc2ccccc2c1)c1cccc(-n2cnnn2)c1` was 1.85%. As to `CC(Oc1ccc(Cl)cc1)C(=O)/C=C/N(C)C` (centres undefined), the AC50 was 7.94 µM (active). `CCCC(=O)Nc1nnc(SCC(=O)NCc2cccs2)s1`: the AC50 is 14.1 µM (active). `CCOC(=O)C1=C(C)NC2=C(C(=O)C(C(=O)OCC)C(c3ccc(OC)cc3)C2)C1c1ccccn1` (centres undefined): the AC50 is 20 µM (active). `CN1CCC2(CC1)C1CN(C)CC=C1C(C#N)=C(N)C2(C#N)C#N` (centres undefined): the “activity, negative = inhibition” value was -23.1%.
